# According to the supplement of paper PMC6555819:
# What was measured:
# Test in all cases: PBM binding z-score (relative to random genomic background probes); higher = stronger binding; sequences stand for … in GC…GCGATTGACAGCGTAGAATGAAGG
# [1] = test system: RARb homodimer (NR concentration 270 nM)
# Outline: (§1)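 Regression normalization was applied to scanned fluorescence from custom Agilent 4×180K protein-binding microarrays. Before scanning, arrays were incubated 1 h with ligand-free nuclear receptor dimers, and binding was detected with antibodies against each partner (one per run). Binding z-scores use the random background probes as reference.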
# [2] = test system: RARg:RXRa (NR concentration 270 nM, RXRa partner concentration 90 nM)
# Outline: as §1
# [3] = test system: RARg homodimer (NR concentration 270 nM)
# Outline: as §1
# [4] = test system: RXRa DBDmut IVT, anti-RXR (DBD mutation: RXRa K156A/R161A, NR concentration 90 nM)
# Outline: as §1
# [5] = test system: RXRa homodimer (NR concentration 180 nM)
# Outline: as §1
# [6] = test system: THRa:RXRa (NR concentration 90 nM, RXRa partner concentration 90 nM)
# Outline: as §1
# [7] = test system: THRa homodimer (NR concentration 90 nM)
# Outline: as §1
# [8] = test system: VDR homodimer (NR concentration 270 nM)
# Outline: as §1
Sequence,PBM binding z-score [1],PBM binding z-score [2],PBM binding z-score [3],PBM binding z-score [4],PBM binding z-score [5],PBM binding z-score [6],PBM binding z-score [7],PBM binding z-score [8]
TCTTGTAGATCAATAGAGCTTAAGAAAGTGCGCT,-1.12,-0.405,-0.425,-0.034,-0.343,-0.676,-1.11,-0.773
CGAACTAGGTGATCCAGGACAGTGAATACATTGA,0.12,0.151,0.467,0.07,0.363,1.38,0.934,0.0681
CGACCAAGGTCAAAGGTCAGTGAAGAGATGACGG,5.51,8.66,8.05,3.97,10.4,4.71,2.27,3.83
TCTTGTAGATCAAGCAGGTTAAGAACGCCTGAGT,0.231,0.0271,-0.224,0.465,0.465,0.437,-0.161,0.189
TCTCGGAGGACACGAAGGTCAGAGGTTTCCAGAG,4.01,3.24,3.9,0.797,2.29,3.07,1.17,1.73
CAAACTAGGTCAAGGTCATAGTCGGTTTGTGCCA,4.91,5.78,6.44,2.95,5.54,4.38,3.83,4.29
TTACCAAGGGGAGCTGAGGTCGTTGATCCAACTC,0.704,0.0282,-0.439,0.656,0.726,3.71,1.49,1.86
CCTTACGGGTCACTCCAGGTTACAGCATCGGAGT,3.31,4.27,4.33,1.46,4.26,5.28,0.933,1.56
CAGCGTAGGTCAGGGCCAGTATAGGAGGAACGTT,2.49,3.4,4.22,-0.29,2.04,1.24,-0.0112,-0.494
TCTATTAGTTGAAGTGCAACCGACGAGTCCGTTT,0.42,0.379,0.172,1.58,0.754,0.107,0.145,1.83
CCGACGGGGGCATAAGGTTACCATAAGCCAGCCC,2.78,4.76,3.14,2.15,3.62,3.58,1.76,2.1
TCATATAGGTAAACGGTGAAAGTCGGTGTGGTAA,0.301,0.178,-0.128,1.47,0.601,0.081,0.00294,-0.132
GCGACTGGGGCAAAGCCGGTTACCATAAGGTTGG,0.363,-0.242,0.26,-0.988,-0.295,0.48,-0.526,-0.688
CTACCAAGGTGAACAAGGTCGATGATTACTATTC,2.03,1.58,1.71,0.696,1.61,2.89,1.41,0.758
CGTCCAAGGTTATAGGAGGTCAGTGAAGACAGAT,3.79,3.62,3.5,1.48,2.87,4.89,1.69,2.1
CGAACTGGGTCAGAACAGGACAGTGAAGGATGAT,1.53,1.84,2.27,0.00591,1.26,3.55,-0.0909,0.0814
CCTAGCAGGCCCGGGTCACTCAAGCATTTCGCTT,2.02,1.96,1.46,-0.519,2.43,2.71,1.3,0.294
TCGAGTAGGTTTGTCGGGGCATTCAGCCAACATA,0.429,-0.206,-0.592,0.805,-0.149,0.462,0.392,0.461
CCTAGCAGGCCAGGGTCACTTAAGCATTTCGCTT,2.51,2.93,2.28,0.27,3.13,2.67,0.864,1.25
TCTTGTAGACCAATAGAGGTTAAGAAAGTGCGCT,1.42,0.922,0.638,0.754,1.37,1.66,-0.31,0.345
AGAATGAGGTTAAGATCAGTGAAACAGAATACAT,0.841,2.07,1.34,0.64,2.31,2.31,0.766,0.283
ATCTCTACGTAAGACTCAGTTCAGTGAAGAACGC,0.71,0.107,0.393,0.74,0.286,0.601,0.378,1.45
CCTACTGGGCCACGGAAGGTCATTGATTCAGTGA,3.78,2.93,2.38,-0.515,2.57,3.67,0.727,1.2
TCATATAGGTAAATGCTAAGTGAAAGTCCGATCT,0.0173,0.4,0.337,1.68,0.615,0.0115,-0.264,0.0364
GCGACTGGGGCATCAGCAGGTTACGATAACTTAA,0.928,0.837,0.545,-0.13,0.313,0.816,-0.273,-0.435
ATATGTAGTTTACATCCGGGTCATTCAGGCTATG,2.34,1.83,1.44,1.58,2.1,3.2,2.74,2.82
TCGAGTAGCTTACCAATGGGGCATTCAGCTTTCT,-0.454,-0.745,-0.826,0.345,-0.307,-1.44,-0.855,-0.692
TCTAGTTGATCACGGAGGTCACACACGACGGGTA,3.89,4.17,3.92,0.917,4.56,3.52,2.48,2.18
